Assay outcomes (PubChem)
BJeLR viability = MLPCN primary cell-based screen for lethality selective to Ras in HRASV12 cells | BJeLR (HRASV12) viability, CellTiter-Glo ATP luminescence, 48 h | inhibition, % (test concentration not listed) | hit rate 0.17% among 300,000 | AID 1554, 2009; in the data active = inhibition above about 50%
RecA intein inh = Mtb RecA intein splicing inhibitors, primary screen, biochemical, fluorescence, HTS. cell-free RecA intein splicing. inhibition, % (concentration not given with the values). hit rate 0.75% among 290,000; in the data active = inhibition above about 30%;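 note: 0% = vehicle wells and 100% = reference inhibitor control wells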
Target sequence (P9WHJ3 whole entry, looked up): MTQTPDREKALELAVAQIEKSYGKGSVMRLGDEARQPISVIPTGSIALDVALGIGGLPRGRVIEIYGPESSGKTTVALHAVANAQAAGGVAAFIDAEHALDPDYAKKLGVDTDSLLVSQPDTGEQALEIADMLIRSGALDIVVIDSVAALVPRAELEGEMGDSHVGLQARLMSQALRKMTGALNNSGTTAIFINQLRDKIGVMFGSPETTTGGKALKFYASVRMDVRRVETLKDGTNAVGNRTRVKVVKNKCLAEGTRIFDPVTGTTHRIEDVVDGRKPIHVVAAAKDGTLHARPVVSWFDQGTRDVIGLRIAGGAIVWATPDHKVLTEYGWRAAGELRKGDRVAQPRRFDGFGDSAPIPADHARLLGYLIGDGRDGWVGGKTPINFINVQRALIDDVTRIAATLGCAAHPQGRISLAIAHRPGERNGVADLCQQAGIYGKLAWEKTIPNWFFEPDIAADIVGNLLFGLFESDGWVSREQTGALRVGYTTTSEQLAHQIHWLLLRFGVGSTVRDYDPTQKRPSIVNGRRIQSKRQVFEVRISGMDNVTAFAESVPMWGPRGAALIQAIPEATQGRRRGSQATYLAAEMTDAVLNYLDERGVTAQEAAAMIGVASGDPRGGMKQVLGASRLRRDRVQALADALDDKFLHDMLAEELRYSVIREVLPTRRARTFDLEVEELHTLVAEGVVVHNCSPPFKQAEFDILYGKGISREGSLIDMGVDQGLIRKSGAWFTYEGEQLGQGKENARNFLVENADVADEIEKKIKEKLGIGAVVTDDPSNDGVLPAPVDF
Mtb FBA inh = Mtb FBA enzyme inhibitors, primary screen, biochemical, fluorescence, strain H37Rv; Fructose-bisphosphate aldolase (Mycobacterium tuberculosis (strain ATCC 25618 / H37Rv)), …; purified M. tuberculosis FBA, fluorescence read-out; inhibition, % at 1 µM; hit rate 2.3% among 360,000;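 note: 0% = vehicle and 100% = reference inhibitor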
GDH-TPI counter-1 = GDH-TPI coupling enzyme inhibitors, primary screen, artefact control for M. tuberculosis FBA inhibitor project, biochemical, absorbance, full deck; GDH-TPI coupled enzyme counterscreen, NADH absorbance; inhibition, % at 4.8 µM; hit rate 1.2% among 360,000; in the data active = inhibition above about 30%;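 note: 0% = DMSO wells and 100% = wells lacking the enzyme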
PrPC surface inh = inhibitors of human cell surface prion protein PrPC, primary screen, cell-based, TR-FRET. Major prion protein (Homo sapiens), P04156. TR-FRET read-out. inhibition, % at 13.8 µM. hit rate 0.43% among 370,000. AID 720596, 2013; in the data active = inhibition above about 24%; note: 0% = median of the test wells and 100% = reference compound wells
Mtb FBA confirm = M. tuberculosis aldolase blockers, biochemical, fluorescence, strain H37Rv, confirmation. shares compounds with Mtb FBA inh. purified M. tuberculosis FBA, fluorescence read-out. inhibition, % at 1 µM. hit rate 78% among 5,600. AID 651616, 2012;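 note: 0% = vehicle wells and 100% = reference inhibitor wells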
GDH-TPI counter-2 = GDH-TPI coupling enzyme inhibitors, artefact control for M. tuberculosis FBA inhibitor project, biochemical, fluorescence, high throughput. shares compounds with Mtb FBA inh. GDH-TPI coupled enzyme counterscreen. AID 652141, 2013. hit rate 81% among 5,600. inhibition, % at 1 µM; in the data active = inhibition above about 10%
GDH-TPI DR = GDH-TPI coupling enzyme inhibitors, dose response, artefact control for M. tuberculosis FBA inhibitor project, biochemical, fluorescence, IC50 | shares compounds with Mtb FBA inh | GDH-TPI coupled enzyme assay, artifact counterscreen | IC50, µM | hit rate 79% among 170 | AID 652145, 2013; call rule not given here
The depositor's hits bear a star; i = inactive; · = not tested or not shown; + = active, no number. Only some compounds are listed: those with a hit (about 4.2% of all), similar ones and a draw of the others. Cut-off read from the data, not from the text of the source, unless noted: active = inhibition above about 27%; inactive = the rest.

SMILES	BJeLR viability	RecA intein inh	Mtb FBA inh	GDH-TPI counter-1	PrPC surface inh	Mtb FBA confirm	GDH-TPI counter-2	others
CN(C)c1ccc(-c2ccnc3c2CC(C)(C(=O)NCc2ccncc2)O3)cc1 (stereo unspecified)	·	·	60*	34*	0	178*	145*
Cc1c(Cc2ccccc2)c(=O)oc2c(C)c(OC(C)C(=O)N[C@@H](Cc3ccccc3)C(=O)O)ccc12 (stereo partly specified)	-13	6	68*	10	-2	191*	160*
Cc1ccc(-c2nc3ncccn3c2NC(=O)Nc2ccc(OC(F)(F)F)cc2)cc1	·	·	·	·	-5	·	·
c1csc(-c2nc3c4ccccc4c4ccccc4c3[nH]2)c1	2	13	58*	7	5	+	+
Cc1c(C(=O)Nc2ccc(Cl)cc2)c2ccccn2c1CCc1ccncc1	-3	0	32*	8	0	12	1	GDH-TPI DR=0.97*
CC(C)(C)c1csc(NC(=O)CSc2nc3ccccc3c(=O)[nH]2)n1	4	0	1	3	4	·	·
NC(c1csc(NC(=O)Nc2ccccc2)n1)C1CCCCC1 (stereo unspecified)	·	·	-3	-4	15	·	·
N=c1c(C(=O)NCc2ccc(F)cc2)cc2c(=O)n3ccccc3nc2n1Cc1cccnc1	2	i	102*	11	-7	152*	116*
COc1ccccc1NC(=O)OCCN1CCCC12CCC(c1ccccc1)CC2 (stereo unspecified)	·	·	·	·	-15	·	·
COCCNC(=S)N1C[C@H]2CON(C)[C@H]2C[C@H]1c1ccccc1Br	·	·	·	·	5	·	·
Cc1cccn2c(=O)c3cc(C(=O)NC4CCCCC4)c(=N)n(Cc4ccc(F)cc4)c3nc12	-15	-4	31*	-1	-8	+	+
O=C(c1ccccc1)n1ccc(-c2cnc(-c3ccccc3)s2)n1	2	3	95*	12	-9	73*	58*
CCC[C@H]1[C@@H](OC(=O)NCCc2c[nH]c3ccccc23)CC[C@@]23CCCN2C(=O)CCC[C@@H]13	·	·	·	·	0	·	·
Cc1ccc(C2NC(=O)c3c(sc4c3CCN(C)C4)N2)s1 (stereo unspecified)	8	-57	45*	19	-14	69*	71*
CCCCCCCCCCOC(=O)Cn1c(COc2ccc(Cl)cc2)[n+](C)c2ccccc21	-7	-2	1	3	-2	·	·
Cc1[nH]c2ccccc2c1N=Nc1c(C)n(C)n(-c2ccccc2)c1=O	2	0	-6	9	-4	·	·
COc1ccc(C(=O)Nc2cc(OC)c(Cl)cc2Cl)cc1	8	-2	0	-6	10	·	·
N#Cc1ccc(/C=C2\CC3(OC(=O)c4ccc(F)cc4)CCCN2C3)cc1 (stereo unspecified)	·	·	·	·	0	·	·
CC(C)c1nc(N2CCN(C(=O)c3ccco3)CC2)c(C#N)c2c1COC(C)(C)C2	2	18	37*	5	5	+	+
O=C(/C=C/c1ccco1)Nc1nnc(-c2ccco2)s1	-1	1	0	13	6	·	·
Cc1ccc(NC(=O)Cn2c(/C=C/c3ccccc3)nc3ccccc32)cc1C	-7	-1	29*	10	3	68*	53*
O=C(N[C@H](C(=O)N1CCC[C@H]1C(=O)NCc1ccccc1)C1CCCCC1)c1ccc(Cl)cc1Cl	·	·	·	·	3	·	·
CCN(CC)CCCNC(=O)CCC(=O)Nc1ccc2nc(N3CCC(C)CC3)cc(C)c2c1	1	-9	65*	-3	-7	12	-2	GDH-TPI DR=1.3*
Cc1cc(C)n2nc3ccccc3c2n1	-2	-2	0	16	-6	·	·
O=C(Cc1ccccc1)Nc1nnc(-c2cccs2)s1	-22	-2	68*	23	-7	106*	83*
SMILES	BJeLR viability	RecA intein inh	Mtb FBA inh	GDH-TPI counter-1	PrPC surface inh	Mtb FBA confirm	GDH-TPI counter-2	others
CCC(=O)NCCCNc1nc2c(C)cccc2cc1C#N	-2	·	38*	-3	6	142*	102*
COC(=O)c1ccccc1NC(=O)N1CCCC1	·	-4	28*	4	-5	102*	83*
CCCCNC(=O)CCc1c(C)nc2c(c(C)nn2-c2ccccc2)c1C	-2	-2	25	4	7	·	·
Cc1ccc2nc(N3CCN(C(=O)CCCC(=O)O)CC3)nc(-c3ccccc3)c2c1	0	-278	32*	10	4	73*	38*
CCC(=O)Nc1nnc(-c2cccs2)s1	-9	-2	27*	0	1	0	-4
O=C(NC1CCCCC1)c1ccc2[nH]c(=O)c(=O)[nH]c2c1	-3	1	41*	11	-6	15	8	GDH-TPI DR=4.3*
CCNC(=O)/C(C#N)=C/c1c(N2CCOCC2)nc2ccccn2c1=O	-3	-73	42*	5	-7	176*	136*
COC(CNc1ncnc2sc(-c3ccccc3)cc12)OC	-5	-1	25	11	1	·	·
c1ccc(Nc2ccc3ccccc3c2)cc1	·	·	33*	1	-2	145*	97*
COC(=O)C1=C[C@@H]([C@@H](C)[C@H](OC)c2ccccc2Br)[C@@H]2OCCC[C@H]12	·	·	·	·	-9	·	·
Cc1cc(OCC(=O)NC(Cc2ccc(Cl)cc2)C(=O)O)c2c3c(c(=O)oc2c1)CCCC3 (stereo unspecified)	-5	·	70*	14	3	0	-4
O=C(Nc1ccc(F)cc1)Nc1ccc2c(c1)CCC2	5	1	1	-1	11	·	·
CCc1cc(=O)oc2cc(C)cc(OC(C)C(=O)NC3CCN(Cc4ccccc4)CC3)c12 (stereo unspecified)	-1	1	51*	1	-1	14	0	GDH-TPI DR=3*
O=C(COc1ccc2c3c(c(=O)oc2c1)CCCC3)NCCCN1CCCC1=O	7	-2	62*	14	-3	92*	79*
COc1ccc2oc(C(=O)OC(C)C(=O)N3CCC(C)CC3)c(C)c2c1 (stereo unspecified)	·	·	44*	10	3	+	+
CCN(CC(=O)Nc1ccc2c(c1)OCCO2)S(=O)(=O)c1cccs1	0	2	39*	0	9	75*	71*
